Assay outcomes from PubChem BioAssay.
HTT prom inh: inhibitors of huntingtin promoter activity; HEK293 HTT promoter firefly luciferase reporter, 24 h; Potency, µM (top dose mostly 57.5 µM), for inactives: at the highest dose activity change, negative = inhibition, hits mostly inhibitors; hit rate 0.93% among 48,000; note: potency is the fitted concentration of half-maximal effect; nearly all actives have a fitted effect of over 50% in size
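HEK293 luciferase promoter-reporter cells (2,500/well) plated 24 h, then compounds added at up to 57.5 uM final for 24 h at 37 °C. Firefly luminescence by Dual-Glo, normalized to vehicle (0%) and zero RLU (-100%).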
NTMT1 inhibitor: NTMT1 methyltransferase inhibition; Q9BV86; NTMT1 MTase-Glo SAH luminescence, purified enzyme; Potency, µM (titrated, usually from 114 µM), without a hit: at the top dose activity change, negative = inhibition, most hits filed as inhibitors; hit rate 2.5% among 59,000; AID 1645870;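 note: potency is the fitted concentration of half-maximal effect; plate controls were DMSO vehicle for no effect and no enzyme for full effect; nearly all actives have a fitted effect of over 65% in size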
Target sequence (Q9BV86 whole entry, looked up): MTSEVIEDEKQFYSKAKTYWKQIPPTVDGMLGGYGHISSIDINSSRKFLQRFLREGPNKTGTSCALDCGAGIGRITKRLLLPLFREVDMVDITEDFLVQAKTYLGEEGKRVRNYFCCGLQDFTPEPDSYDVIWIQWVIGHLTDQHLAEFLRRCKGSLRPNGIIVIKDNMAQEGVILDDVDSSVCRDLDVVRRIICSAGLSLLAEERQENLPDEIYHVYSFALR
GALK inhibitor: GALK (human) enzyme inhibition; recombinant GALK, Kinase-Glo ATP luminescence, 1 h; Potency, µM (titrated, usually from 57.5 µM), for inactives: at the highest dose activity, negative = inhibition, most hits filed as inhibitors; 44,000 tested, under 10 active;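 note: plate controls were full GALK reaction for no effect and reaction lacking GALK for full effect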
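Luminescent ATP-depletion readout (Kinase-Glo Plus) after 1 h room-temperature incubation of human GALK (5 nM) with galactose 100 µM and ATP 35 µM, pH 8.0 HEPES/Mg2+ buffer; compounds tested in qHTS format.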
B2AR arrestin ag: ADRB2 beta-arrestin recruitment. HTLA Tango cells, beta-arrestin recruitment, luciferase luminescence, 18 h. Potency, µM (titrated, usually from 46.1 µM), actives largely listed as activators. 44,000 tested, under 10 active. AID 1347077;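 note: potency is the fitted concentration of half-maximal effect; 0% = DMSO and full agonism = EC100 isoproterenol or metaproterenol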
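Ligand-induced beta-arrestin recruitment to recombinant beta2-AR is measured via a tTA-driven luciferase reporter in Tango cells after 18 hr compound exposure at 37 degrees C. Concentrations span up to 46 microM.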
HTT-AS act: activates huntingtin-antisense promoter activity | HEK293 HTT-AS promoter firefly luciferase reporter, 24 h; response scale: percent change from vehicle, -100% = no light | Potency, µM (highest dose often 57.5 µM), for inactives: at the top dose activity change, positive = activation, actives largely listed as activators | hit rate 0.24% among 48,000 | AID 1508624; note: potency is the fitted concentration of half-maximal effect; nearly all actives have a fitted effect of over 55% in size
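HEK293 luciferase promoter-reporter cells (2,500/well) plated 24 h, then compounds added at up to 57.5 uM final for 24 h at 37 °C. Firefly luminescence by Dual-Glo, normalized to vehicle (0%) and zero RLU (-100%).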
TSG101-PTAP inh: blocks PTAP binding to human TSG101, validation. Q99816. Fluorescence polarization, FITC-PTAP peptide/Tsg101, 20 min. Potency, µM (series often up to 115 µM), actives largely listed as inhibitors. 44,000 tested, under 10 active; note: potency is the fitted concentration of half-maximal effect; 0% is about no effect
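Read-out is FITC fluorescence polarization. Compounds were added to Tsg101 binding domain (10 uM final), then FITC-PTAP peptide (50 nM final), 20 min at r.t. Total S+P intensity flags fluorescent compounds.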
DYRK1A inh-1: blocks recombinant human DYRK1A kinase activity | shares compounds with NTMT1 inhibitor | recombinant DYRK1A, Kinase-Glo ATP depletion luminescence | Potency, µM (titrated, usually from 76.9 µM), without a hit: at the highest dose activity change, negative = inhibition, most hits filed as inhibitors | hit rate 80% among 100 | AID 2705
CLK4 inh-1: confirmation of human CLK4 kinase inhibitors, SAR round 2. Potency, µM (doses to about 76.9 µM), for inactives: at the top dose activity, negative = inhibition, hits mostly inhibitors. shares compounds with NTMT1 inhibitor. AID 493204. hit rate 90% among 90. recombinant Clk4, Kinase-Glo ATP luminescence, 4.5 h
CLK4 inh-2: CLK4 kinase inhibition, SAR round 2; shares compounds with NTMT1 inhibitor; Reaction Biology kinase assay, 10 uM ATP; Potency, µM, actives largely listed as inhibitors; hit rate 100% among 65; calls by dose curve
DYRK1A inh-2: blocks human DYRK1A kinase in radiometric assay | AID 504424 | Potency, µM, actives largely listed as inhibitors | Reaction Biology kinase assay, 10 uM ATP | hit rate 90% among 65 | shares compounds with NTMT1 inhibitor;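 active = compounds that showed inhibition of Dyrk1a and received a fitted potency; inactive = compounds that showed no inhibition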
CLK2 RBC: inhibitors of human CLK2 kinase; Potency, µM, usual class: inhibitors; shares compounds with NTMT1 inhibitor; hit rate 90% among 65; Reaction Biology kinase assay, 10 uM ATP; AID 504427;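 active = compound that inhibits Clk2 kinase in the dose series, with an IC50 potency reported; inactive = no inhibition seen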
CLK3 RBC: CLK3 kinase inhibition. recombinant CLK3 kinase assay, 10 uM ATP. shares compounds with NTMT1 inhibitor. AID 504428. hit rate 40% among 65. Potency, µM, actives largely listed as inhibitors;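 active = compounds that inhibited Clk3 enough in the ten-dose series to give a half-maximal potency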
DYRK1B inh: DYRK1B kinase inhibition. Recombinant Dyrk1b kinase assay, 10 uM ATP. hit rate 80% among 65. shares compounds with NTMT1 inhibitor. AID 504429. Potency, µM, usual class: inhibitors;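 active = compounds whose dose response shows an inhibitor phenotype against the kinase Dyrk1b; inactive = compounds showing no inhibitor phenotype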
CLK1 inh: CLK1 kinase inhibition. shares compounds with NTMT1 inhibitor. recombinant Clk1 kinase assay, 10 uM ATP. Potency, µM, usual class: inhibitors. hit rate 90% among 65. AID 504430;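 active = compounds that block the splicing kinase Clk1 enough to give a fitted half-inhibition concentration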
NNMT inh: blocks human NNMT methyltransferase | AID 1645878 | NNMT MTase-Glo luminescence, SAH detection | hit rate 10% among 120 | shares compounds with NTMT1 inhibitor | Potency, µM (doses to about 57.1 µM), for the others: top-dose activity, negative = inhibition, actives largely listed as inhibitors
Target sequence (P40261 whole entry, looked up): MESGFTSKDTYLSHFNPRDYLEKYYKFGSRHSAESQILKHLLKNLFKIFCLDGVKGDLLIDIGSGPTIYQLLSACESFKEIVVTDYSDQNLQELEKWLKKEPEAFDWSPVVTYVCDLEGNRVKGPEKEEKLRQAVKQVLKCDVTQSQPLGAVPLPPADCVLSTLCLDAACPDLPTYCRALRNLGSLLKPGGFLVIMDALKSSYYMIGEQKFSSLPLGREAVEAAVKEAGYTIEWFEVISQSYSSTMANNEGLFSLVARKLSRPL
* = called active by the depositor; i = inactive; ? = inconclusive; . = no result shown; [ ] = remark or other dose. This is one part of a sample in which hits are shown more often than they occur. Unless noted, calls come from the whole dose curve; as a rule, active = well fitted curve in the direction sought with a large enough effect; inconclusive = small, poorly fitted or top-dose-only effect, or another doubt; inactive = no such curve, though single readings can be large; an effect the other way counts as inactive or inconclusive.

SMILES	HTT prom inh	NTMT1 inhibitor	GALK inhibitor	B2AR arrestin ag	HTT-AS act	TSG101-PTAP inh	others
C=Cc1cc2oc(-c3ccc(O)c(F)c3)nc2cc1O	.	28µM*	.	.	.	.	NNMT inh=?
COc1cc(CCc2ccc(OCC=C(C)C)cc2)cc(OC)c1OC	.	-16%[29.8 µM]	.	.	.	.	NNMT inh=-17%[38.3 µM]
CC1(COc2ccc(CC3SC(=O)NC3=O)cc2)CCCCC1 (stereo not given)	17%	?	.	.	14%	.
CC(C)(C)OC(=O)N1CCN(c2ccc(NCc3coc(-c4ccc(C#N)cc4)c3)cc2)CC1	.	-8%	.	.	.	.
Cc1cc(N[S+](=O)([O-])c2ccc(NC(=O)Cc3nc4ccc(Cl)cc4[nH]3)cc2)no1	.	-4%[57.5 µM]	.	.	.	.
Cc1nc(C#Cc2ccnc(Cl)c2)c(C)n1-c1ccc(OC(F)(F)F)cc1	.	?	.	.	.	.	NNMT inh=-17%
COc1ccc(-c2cc3c(C)nc(N)nc3n(C3CCC(OCCO)CC3)c2=O)cn1 (stereo not given)	?	0%	.	.	-29%	.	NNMT inh=?
Cc1ccc(-n2ncc3c(N4CCN(C)CC4)ncnc32)cc1	?	-1%	0%	i	-60%	i
CCNC(=O)c1ccc(-c2ccc3ncnc(NCc4ccc(C)o4)c3c2)o1	.	?	.	.	.	.	CLK4 inh-1=0.52µM*;CLK4 inh-2=1.4*;DYRK1A inh-2=6.3µM*;CLK2 RBC=4.2µM*;CLK3 RBC=i;DYRK1B inh=6.7µM*;CLK1 inh=5.4µM*
O=C(Nc1cccc(Cl)c1)c1ccc(F)c(S(=O)(=O)N2CCC3(CC2)OCCO3)c1	?	-6%	3%	i	-23%	i
Cc1ccc(CNc2ncnc3ccc(-c4ccoc4C)cc23)o1	.	?	.	.	.	.	DYRK1A inh-1=4.6µM*
O=C(Nc1ccc(S(=O)(=O)C(F)(F)F)cc1)C1=CCN(c2ncccc2C(F)(F)F)CC1	.	9%[57.5 µM]	.	.	.	.	NNMT inh=-12%
Cc1cccc(CNc2nc(-c3ccccc3C(F)(F)F)nc3ccccc23)c1	.	13%	.	.	.	.
CCOC(=O)c1ccc(-c2ccc3ncnc(NCc4ccc(C)o4)c3c2)o1	.	?	.	.	.	.	DYRK1A inh-1=5.8µM*
c1c[nH]c(CNc2ncnc3ccc(-c4ccoc4)cc23)n1	.	2%	.	.	.	.	DYRK1A inh-1=9.2µM*
c1cncc(-c2ccc(CNc3nc(C4CCCC4)nc4ccccc34)cc2)c1	.	9%	.	.	.	.
CC(C)C[C@@H]1NC(=O)[C@@H](C(C)C)NC(=O)[C@@H]2CCCN2C(=O)[C@@H](CC(=O)O)NC(=O)[C@@H](Cc2c[nH]c3ccccc23)NC1=O	.	10%	.	.	.	.
CN(Cc1ncc[nH]1)c1ncnc2ccc(-c3ccc4c(c3)OCO4)cc12	.	?	.	.	.	.	DYRK1A inh-1=0.73µM*
COc1cccc(Nc2ncc3ncc(=O)n(C)c3n2)c1	.	.	.	.	.	.	CLK4 inh-1=0.92µM*
O=C(Nc1ccccc1Br)NC1CCN(c2ccc(C(F)(F)F)cn2)C1 (stereo not given)	.	-1%[57.5 µM]	.	.	.	.
